Data as given in PubChem BioAssay (NCI).
This is part of a sample that, as a whole, favours compounds with a hit. Of some 83,000 tested, about 20% had one in any assay.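 Growth was measured after 48 h exposure to one concentration of compound in 96-well plates. Values under 10 count as active.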 Activity calls are given as the source filed them.

Columns and labels:
Assay in all cases: NCI-60 one-dose screen, 48 h (100 = growth as untreated, 0 = no growth, -100 = all killed)
Conditions in all cases: 10 µM unless noted
[1] = test system: DU-145 prostate
[2] = test system: K-562 leukemia
[3] = test system: MALME-3M melanoma
[4] = test system: MDA-MB-231 breast
[5] = test system: RXF 393 renal
[6] = test system: SF-268 CNS
[7] = test system: SF-295 CNS
[8] = test system: SF-539 CNS
[9] = test system: UACC-257 melanoma
[10] = test system: M14 melanoma

Row | Structure (SMILES) | growth [1] | growth [2] | growth [3] | growth [4] | growth [5] | growth [6] | growth [7] | growth [8] | growth [9] | growth [10]
1 | CCc1cc(OC(=O)N2CCC(N3CCCCC3)CC2)ccc1Nc1cc(-c2ccc(-n3cccn3)cc2)[nH]n1 | -26.3% (active) | -17.2% (active) | -6.02% (active) | 59.5% (inactive) | 52.5% (inactive) | 75.9% (inactive) | 62.4% (inactive) | -54.8% (active) | -49.1% (active) | -85.5% (active)
2 | N#Cc1nc(-c2ccc(Cl)cc2)oc1N1CCC(S(=O)(=O)N2CCOCC2)CC1 | 105% (inactive) | 101% (inactive) | 99.2% (inactive) | 94.7% (inactive) | 99.8% (inactive) | 96.6% (inactive) | 102% (inactive) | 93.6% (inactive) | 108% (inactive) | 107% (inactive)
3 | CC(=O)OC[C@]12CC[C@@H](C(=O)/C=C/c3cccnc3)[C@@H]1[C@H]1CC[C@@H]3[C@@]4(C)CC[C@H](OC(C)=O)C(C)(C)[C@@H]4CC[C@@]3(C)[C@]1(C)CC2 | 45.7% (inactive) | 13.1% (inactive) | -66.3% (active) | -40.5% (active) | -71.6% (active) | 42.2% (inactive) | 29.7% (inactive) | -52.7% (active) | -4.75% (active) | 12.2% (inactive)
4 | C=C(C)[C@@H]1CC[C@]2(C(=O)NC3CCCCC3)CC[C@]3(C)[C@H](CC[C@@H]4[C@@]5(C)CC[C@H](N)C(C)(C)[C@@H]5CC[C@]43C)[C@@H]12 | 105% (inactive) | -34.7% (active) | 95.3% (inactive) | 108% (inactive) | 93.7% (inactive) | 91.6% (inactive) | 103% (inactive) | 98.5% (inactive) | 105% (inactive) | 103% (inactive)
5 | CN1CCN(c2ccc(Nc3nc(NCCNC(=O)c4ccccc4)c4sccc4n3)cc2)CC1 | 79.4% (inactive) | 8.82% (active) | 30.6% (inactive) | 54.3% (inactive) | 33.8% (inactive) | 64.6% (inactive) | 76.9% (inactive) | -75.4% (active) | 33.3% (inactive) | 27.8% (inactive)
6 | CN1CCN(c2ccc(Nc3nc(NCCCNS(=O)(=O)c4ccc(F)cc4)c4sccc4n3)cc2)CC1 | 72.6% (inactive) | 10.4% (inactive) | -66.2% (active) | 43.2% (inactive) | 36.5% (inactive) | 60.3% (inactive) | 32.4% (inactive) | -76% (active) | -28.6% (active) | -21.3% (active)
7 | CCCN1C=C/C(=C\C(=O)n2ccc3ccccc32)c2ccccc21 | 87.7% (inactive) | 56.9% (inactive) | 104% (inactive) | 76.2% (inactive) | 97.6% (inactive) | 96.4% (inactive) | 83.1% (inactive) | 88.2% (inactive) | 102% (inactive) | 95.4% (inactive)
8 | COc1ccccc1/C=C/C(=O)c1nnn(-c2ccc(F)cc2)c1C | 3.67% (active) | 8.81% (active) | 70.6% (inactive) | 65.6% (inactive) | 40.7% (inactive) | 66.2% (inactive) | 64.3% (inactive) | 20.7% (inactive) | 71.3% (inactive) | 62.3% (inactive)
9 | Cc1nc(N)sc1-c1csc(Nc2ccc(C(F)(F)F)cc2)n1 | 35.8% (inactive) | 22.5% (inactive) | 10.1% (inactive) | 20.1% (inactive) | 18.3% (inactive) | 49.5% (inactive) | 7.89% (active) | 27.1% (inactive) | 37.2% (inactive) | 28.4% (inactive)
10 | CC1=Cc2ccccc2OC12C=Cc1ccccc1O2 (stereo not given) | 119% (inactive) | 92.3% (inactive) | 98.7% (inactive) | 89.8% (inactive) | 97.8% (inactive) | 98.8% (inactive) | 97.2% (inactive) | 97.8% (inactive) | 114% (inactive) | 107% (inactive)
11 | NC(=S)n1c(=O)n(-c2cccc(C(F)(F)F)c2)c(=O)c2cc(-c3ccc(F)cc3F)ccc21 | 24.5% (inactive) | 8.79% (active) | -17.5% (active) | -11.3% (active) | 0.891% (active) | 13.3% (inactive) | -12% (active) | 17.2% (inactive) | -7.03% (active) | 14.5% (inactive)
12 | O=C(CCCCCCN1CC(=O)N2[C@@H](c3ccc(Cl)s3)c3[nH]c4ccccc4c3C[C@H]2C1=O)NO | 57.9% (inactive) | 27.5% (inactive) | 21.9% (inactive) | 43.8% (inactive) | 37.7% (inactive) | 81.6% (inactive) | 37.1% (inactive) | 40.9% (inactive) | 53.4% (inactive) | 51.8% (inactive)
13 | Cc1csc(/N=C(N)/N=C(\N)c2cccc(Br)c2)n1 | 105% (inactive) | 57% (inactive) | 97.7% (inactive) | 96% (inactive) | 94.1% (inactive) | 91.7% (inactive) | 94.1% (inactive) | 92.6% (inactive) | 102% (inactive) | 86.6% (inactive)
14 | O=C(Nc1ccccc1)Nc1nc2ccc([N+](=O)[O-])cc2[nH]1 | 56.3% (inactive) | 43.4% (inactive) | 40.1% (inactive) | 74.9% (inactive) | 60% (inactive) | 71.5% (inactive) | 66.3% (inactive) | 61.7% (inactive) | 57.4% (inactive) | 58.2% (inactive)
15 | CC1=C(C)C(=O)C(Nc2cccc(C)c2)=C(Br)C1=O | 104% (inactive) | 2.13% (active) | 117% (inactive) | 67.8% (inactive) | 106% (inactive) | 100% (inactive) | 100% (inactive) | 98.2% (inactive) | 84.8% (inactive) | 104% (inactive)
16 | C#C[C@]1(O)CC[C@H]2[C@@H]3CC=C4c5sc(Nc6cccc(F)c6)nc5CC[C@]4(C)[C@H]3CC[C@@]21C | 31.3% (inactive) | 0.936% (active) | 38.3% (inactive) | 30.6% (inactive) | -50.8% (active) | 37.1% (inactive) | -51.9% (active) | -10.8% (active) | 44% (inactive) | 11% (inactive)
17 | Cc1cc2nc(C(Cl)Cl)nc(-c3ccc(S(=O)(=O)N(C)C)cc3)n2n1 | 45.1% (inactive) | 14.1% (inactive) | 17.3% (inactive) | 12.6% (inactive) | 59.5% (inactive) | 67.6% (inactive) | 66.3% (inactive) | 69.4% (inactive) | 87% (inactive) | 37.1% (inactive)
18 | C#Cc1cc(C(=O)Nc2ccc(CNCCN3CCOCC3)c(C(F)(F)F)c2)ccc1C | 97% (inactive) | 67.1% (inactive) | 92.1% (inactive) | 90.3% (inactive) | 74.7% (inactive) | 86.3% (inactive) | 99.6% (inactive) | 93.6% (inactive) | 98.6% (inactive) | 101% (inactive)
19 | CC1=C(C)C(=O)C(Nc2cccc(C(=O)OC(C)(C)C)c2)=CC1=O | 69.9% (inactive) | 77.2% (inactive) | 64.9% (inactive) | 66.2% (inactive) | 73.4% (inactive) | 80.5% (inactive) | 94.3% (inactive) | 89.9% (inactive) | 62.5% (inactive) | 88.3% (inactive)
20 | C#C[C@]1(O)CC[C@H]2[C@@H]3CC=C4c5sc(N6CCN(C)CC6)nc5CC[C@]4(C)[C@H]3CC[C@@]21C | 75.5% (inactive) | 0.102% (active) | 56.9% (inactive) | 62% (inactive) | -22.1% (active) | 52.4% (inactive) | -39.8% (active) | 7.74% (active) | 61.5% (inactive) | -73.4% (active)
21 | O=c1c2cc(-c3ccc(F)cc3F)ccc2n(Nc2ccccc2)c(=O)n1-c1cccc(C(F)(F)F)c1 | 26.6% (inactive) | 6.95% (active) | -18.4% (active) | -5.2% (active) | 5.77% (active) | 22% (inactive) | -2.47% (active) | 18% (inactive) | -1.25% (active) | 21.6% (inactive)
22 | Cc1ccc(OCc2occc2C(=O)N2CCOCC2)cc1 | 103% (inactive) | 98.9% (inactive) | 102% (inactive) | 109% (inactive) | 99.8% (inactive) | 97.5% (inactive) | 96.3% (inactive) | 100% (inactive) | 116% (inactive) | 99.3% (inactive)
23 | CCOC(=O)c1c(NC(=O)c2ccc(C(F)(F)F)cc2)sc2c(CN3CCN(C)CC3)c(O)ccc12 | -39.1% (active) | -57.5% (active) | -56.9% (active) | -43.3% (active) | -86% (active) | -49.5% (active) | -58% (active) | -89.7% (active) | -13.5% (active) | -26.1% (active)
24 | CCNC(=O)Oc1ccc(/C(=C(/C)c2ccc(Cl)cc2)c2ccc(OCCN3CCCCCC3)cc2)cc1 | 58.5% (inactive) | 5.06% (active) | -58.4% (active) | 21.3% (inactive) | -10.3% (active) | 53.9% (inactive) | -40.1% (active) | -44% (active) | -19.9% (active) | -76.5% (active)
25 | N/C(=N\C(N)=N\c1nc2ccccc2s1)c1ccc(Cl)cc1 | 85.4% (inactive) | 86.9% (inactive) | 90.3% (inactive) | 79.5% (inactive) | 92.6% (inactive) | 93% (inactive) | 44.5% (inactive) | 95.4% (inactive) | 105% (inactive) | 87.6% (inactive)
